The record followed here is PubChem BioAssay (NCI).

Test systems include SR leukemia; RPMI-8226 leukemia; OVCAR-8 ovarian; OVCAR-5 ovarian; OVCAR-4 ovarian; SK-OV-3 ovarian; IGROV1 ovarian; OVCAR-3 ovarian; HS 578T breast; BT-549 breast; MDA-MB-435 melanoma; SW-620 colon; MCF7 breast; HCT-116 colon; HCC-2998 colon; KM12 colon; NCI/ADR-RES ovarian; T-47D breast.
Holding throughout (assay): NCI-60 one-dose screen, 48 h (100 = growth as untreated, 0 = no growth, -100 = all killed)
What all share (settings): 10 µM unless noted

SMILES strings stand for the structures. About 83,000 compounds went through this panel and 20% of them were active in at least one assay; those are over-represented in the sample as a whole.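 96-well plates, one dose, 48 hours. Percent growth reported; active if below 10.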 Values without a mark were called inactive. Active and inactive are the calls of the source.

As to `CC1(/C=C/c2ccc(-c3ccccc3)cc2)CCn2cnc3ncnc(c32)N1O` (stereo unspecified), the growth with SR leukemia was 18.3%; in the assay with RPMI-8226 leukemia, 21.3%; in the assay on OVCAR-8 ovarian it was 25.7%; with OVCAR-5 ovarian, 47.9%; with OVCAR-4 ovarian, 36.6%; in the assay on SK-OV-3 ovarian, 19.8%. Besides, the growth in the assay with IGROV1 ovarian is 15.3%; in the assay with OVCAR-3 ovarian it was 37.2%; with HS 578T breast it was 55.5%; in the assay on BT-549 breast it was 17%; with MDA-MB-435 melanoma, 28.4%; in the assay with SW-620 colon, 28.2%. Moreover, the growth in the assay on MCF7 breast was 8.15% (active); with HCT-116 colon it was 20.2%; in the assay on HCC-2998 colon, 32.3%; in the assay on KM12 colon, 26%.
`FC(F)(F)c1[nH]ncc1-c1nc2ccc3[nH]ncc3c2c2c1CCCC2`: the growth in the assay with SR leukemia is -16.6% (active); with RPMI-8226 leukemia, 12.3%; with OVCAR-8 ovarian it was 13.7%; in the assay on OVCAR-5 ovarian it was 9.73% (active); with OVCAR-4 ovarian it was 45.8%; in the assay with IGROV1 ovarian, -8.57% (active). In addition, the growth in the assay with OVCAR-3 ovarian is 9.88% (active); in the assay with HS 578T breast, -3.07% (active); in the assay with NCI/ADR-RES ovarian, 53.7%; with T-47D breast, 0% (active); with BT-549 breast, -24% (active); in the assay with MDA-MB-435 melanoma, 32.1%. For the same compound, the growth in the assay with SW-620 colon was 7.83% (active); with MCF7 breast, 1.69% (active); in the assay with HCT-116 colon, 1.68% (active); with HCC-2998 colon, 5.29% (active); in the assay with KM12 colon, 11.1%.
As for `Cc1ccc(C2CC(c3cccc(Nc4ccncc4)c3)=Nc3c(N)nc(N)nc3N2)cc1` (stereo unspecified), the growth was -4.18% (active) in the assay with SR leukemia; 44.9% with RPMI-8226 leukemia; 38% in the assay with OVCAR-8 ovarian; 95.5% with OVCAR-5 ovarian; 81.2% with OVCAR-4 ovarian; 97.9% in the assay with SK-OV-3 ovarian. For the same compound, the growth is 42.4% with IGROV1 ovarian; 82.1% in the assay on OVCAR-3 ovarian; 80% in the assay with HS 578T breast; 89% in the assay on T-47D breast; 114% in the assay on BT-549 breast; 21.7% with MDA-MB-435 melanoma. The growth is 30.4% in the assay on SW-620 colon; 37.7% in the assay with MCF7 breast; 22.3% with HCT-116 colon; 62.4% with HCC-2998 colon; 51.7% in the assay on KM12 colon.
For the compound `CC1(C)N=C(N)N=C(N)N1c1cc(Cl)ccc1Cl`, the growth is 67% in the assay on SR leukemia; 107% with RPMI-8226 leukemia; 85.5% in the assay on OVCAR-8 ovarian; 59.2% in the assay with OVCAR-5 ovarian; 96.4% in the assay with OVCAR-4 ovarian; 97.2% with SK-OV-3 ovarian. For the same compound, the growth with IGROV1 ovarian was 68.4%; with OVCAR-3 ovarian it was 115%; in the assay on HS 578T breast it was 101%; in the assay on T-47D breast, 95.2%; in the assay on BT-549 breast, 85.2%; with MDA-MB-435 melanoma, 108%. Moreover, the growth in the assay on SW-620 colon is 42.2%; in the assay on MCF7 breast, 65.7%; with HCT-116 colon, 36.8%; in the assay on HCC-2998 colon it was 94.8%; with KM12 colon, 94%.
As for `CCOC(=O)CC1CSC(N/N=C/c2ccc(F)c(Br)c2)=N1` (stereo unspecified), the growth in the assay on SR leukemia is 87.7%; in the assay on RPMI-8226 leukemia, 104%; in the assay with OVCAR-8 ovarian, 114%; with OVCAR-5 ovarian it was 95.1%; with OVCAR-4 ovarian it was 89.1%; in the assay with SK-OV-3 ovarian, 95.3%. For the same compound, the growth with IGROV1 ovarian is 117%; with OVCAR-3 ovarian, 99.3%; in the assay with HS 578T breast it was 112%; in the assay on T-47D breast it was 93.7%; in the assay with BT-549 breast, 110%; in the assay on MDA-MB-435 melanoma it was 108%. For the same compound, the growth in the assay on SW-620 colon is 102%; in the assay with MCF7 breast it was 96.1%; in the assay with HCT-116 colon it was 88.5%; in the assay with HCC-2998 colon, 105%; in the assay with KM12 colon it was 93.2%.
Consider `COc1ccc2[nH]cc(-c3nonc3-c3c[nH]c4ccc(Br)cc34)c2c1`, for which the growth in the assay with SR leukemia is 35.4%; in the assay on RPMI-8226 leukemia it was 52.7%; in the assay with OVCAR-8 ovarian it was 48.7%; in the assay with OVCAR-5 ovarian, 47.7%; in the assay with OVCAR-4 ovarian it was 50.1%; with SK-OV-3 ovarian, 56.3%. The growth in the assay on IGROV1 ovarian is 65.3%; in the assay with OVCAR-3 ovarian, 62.6%; with HS 578T breast, 55.1%; with T-47D breast, 3.83% (active); in the assay with BT-549 breast, 74.9%; in the assay with MDA-MB-435 melanoma, 65.8%. Further, the growth with SW-620 colon is 59.5%; with MCF7 breast it was 31.2%; in the assay with HCT-116 colon it was 36.7%; with HCC-2998 colon, 22.2%; with KM12 colon, 15.5%.
On to `COc1cc2ncnc(Nc3ccc(S(=O)(=O)Nc4nccs4)cc3)c2cc1OCCCN1CCCC1`, for which the growth is 99.1% in the assay with SR leukemia; 107% with RPMI-8226 leukemia; 99.7% in the assay with OVCAR-8 ovarian; 109% with OVCAR-5 ovarian; 110% with OVCAR-4 ovarian; 98.6% in the assay on SK-OV-3 ovarian. For the same compound, the growth in the assay with IGROV1 ovarian is 110%; in the assay on OVCAR-3 ovarian, 109%; in the assay on HS 578T breast, 110%; in the assay on T-47D breast, 105%; with BT-549 breast, 105%; in the assay on MDA-MB-435 melanoma, 99.7%. The growth in the assay on SW-620 colon was 103%; in the assay with MCF7 breast, 99.6%; in the assay with HCT-116 colon, 97.3%; in the assay with HCC-2998 colon it was 112%; with KM12 colon, 121%.
`Cc1cc(C(=O)CCCC(=O)c2cc(C)c(O)c(C)c2)cc(C)c1O`: the growth in the assay on SR leukemia was 81.9%; in the assay with RPMI-8226 leukemia, 94.2%; in the assay with OVCAR-8 ovarian it was 104%; in the assay on OVCAR-5 ovarian, 95.8%; in the assay with OVCAR-4 ovarian it was 93.1%; with SK-OV-3 ovarian, 98%. Besides, the growth with IGROV1 ovarian was 95.9%; with OVCAR-3 ovarian, 105%; in the assay on HS 578T breast it was 98.8%; in the assay on T-47D breast it was 84.6%; in the assay on BT-549 breast, 112%; in the assay with MDA-MB-435 melanoma, 101%. In addition, the growth is 98.9% in the assay on SW-620 colon; 86.5% in the assay with MCF7 breast; 86.8% in the assay with HCT-116 colon; 46% with HCC-2998 colon; 102% in the assay on KM12 colon.
Turning to `COC1C(O)CC(OC2CC(OC3CC(O[C@@H]4C(=O)c5c(cc6cc(OC7CC(OC8CC(O)C(O)C(C)O8)C(O)C(C)O7)c(C)c(O)c6c5O)CC4[C@H](OC)C(=O)C(C)=O)OC(C)C3O)OC(C)C2O)OC1C` (stereo partly specified), the growth with SR leukemia is -5.46% (active); in the assay with RPMI-8226 leukemia it was 1.67% (active); in the assay with OVCAR-8 ovarian it was 4.01% (active); in the assay on OVCAR-5 ovarian it was 13.9%; in the assay on OVCAR-4 ovarian it was 10.7%; in the assay with SK-OV-3 ovarian, 17.4%. Besides, the growth with IGROV1 ovarian is 13.6%; in the assay on OVCAR-3 ovarian it was 6.3% (active); with HS 578T breast, 10.8%; in the assay on BT-549 breast, -18.8% (active); in the assay with MDA-MB-435 melanoma it was -74.8% (active); with SW-620 colon it was 8.3% (active). Moreover, the growth is 3.16% (active) with MCF7 breast, 4.47% (active) in the assay with HCT-116 colon, -14.3% (active) with HCC-2998 colon and 13% with KM12 colon.
